Most compounds without a hit are left out; they make up all but 1.5% or so of the library.
GLD-1 RNA inh = GLD-1-TGE RNA interaction inhibition (C. elegans); Q17339; purified GLD-1 + fluorescein TGE RNA, fluorescence polarization; inhibition, % at 5.96 µM; hit rate 0.44% among 320,000; AID 2280;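 active = percent inhibition above a per-plate cutoff, the plate mean of test compounds plus 3 SD, cut at about 30% in these data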
MCL1-BIM inh = MCL1-BIM-BH3 interaction inhibition (human); GST-MCL1 / FITC-Bim-BH3 fluorescence polarization; inhibition, % at 10.9 µM; hit rate 0.68% among 320,000; AID 2057;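 active = inhibition above the mean inhibition of all tested compounds plus 3 SD, set per campaign, cut at about 40% in these data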;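 note: higher means more loss of mP so more displacement of Bim peptide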
Target sequence (Q07820 whole entry, looked up): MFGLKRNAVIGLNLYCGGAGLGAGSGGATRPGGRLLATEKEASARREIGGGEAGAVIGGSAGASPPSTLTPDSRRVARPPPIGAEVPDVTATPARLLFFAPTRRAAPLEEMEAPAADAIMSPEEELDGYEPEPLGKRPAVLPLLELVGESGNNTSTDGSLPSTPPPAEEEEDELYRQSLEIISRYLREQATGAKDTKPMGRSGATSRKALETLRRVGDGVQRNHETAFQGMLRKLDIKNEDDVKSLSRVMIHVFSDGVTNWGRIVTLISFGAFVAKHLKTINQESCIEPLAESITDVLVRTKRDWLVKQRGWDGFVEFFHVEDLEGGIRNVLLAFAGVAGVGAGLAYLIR
Bcl-xL primary = inhibitors of human Bcl-xL; GST-Bcl-xL / FITC-Bim BH3 peptide fluorescence polarization; AID 2129; inhibition, % at 10.9 µM; hit rate 0.7% among 320,000;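 active = inhibition above the mean of all tested compounds plus 3 SD, cutoff set per campaign, cut at about 30% in these data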;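 note: inhibitors lower millipolarization by displacing the labeled peptide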
EBV gp42 inh = EBV gp42 inhibition | AID 1085 | Q1HVG2 | inhibition, % (tested at 21.74 µM) | hit rate 0.42% among 220,000 | Fluorescence polarization binding assay, mP read-out; in the data active = inhibition above about 50%
Target sequence (Q1HVG2 whole entry, looked up): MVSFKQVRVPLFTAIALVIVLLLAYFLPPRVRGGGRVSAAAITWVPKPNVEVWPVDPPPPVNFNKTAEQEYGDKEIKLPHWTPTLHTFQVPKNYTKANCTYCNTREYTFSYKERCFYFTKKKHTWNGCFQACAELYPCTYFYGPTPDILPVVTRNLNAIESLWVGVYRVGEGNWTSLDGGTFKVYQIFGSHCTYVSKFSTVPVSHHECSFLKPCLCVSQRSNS
MEX-5 binding = C. elegans MEX-5 TCR-2 RNA binding activity | MEX-5/FITC-TCR2 RNA binding, fluorescence polarization; hits give low values | AID 1832 | Q9XUB2 | hit rate 0.38% among 300,000 | activity score (negative = inhibition of binding), % at 10 µM;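 active = inhibition past about -25% in most replicates, and total fluorescence under double the plate's negative control median, limit read from the data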
eLon inh = E. coli protease La inhibition; P0A9M0; purified E. coli Lon protease, fluorescence polarization; inhibition, % at 7.94 µM; hit rate 0.42% among 360,000; AID 602123; in the data active = inhibition above about 13%, passing the limit was not always enough
Bcl-xL conf = Bcl-xL (human) inhibition, MCL1 counter-screen confirmation | shares compounds with MCL1-BIM inh | GST-Bcl-xL / FITC-Bim BH3 peptide FP binding | inhibition, % at 10.9 µM | hit rate 54% among 1,700 | AID 2166;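 active = inhibition above a cutoff equal to the mean inhibition of all tested compounds plus 3 SD, cut at about 30% in these data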
MCL1 inh confirm = MCL1-BIM-BH3 interaction inhibition, confirmation; shares compounds with MCL1-BIM inh; GST-MCL1 / FITC-Bim-BH3 fluorescence polarization; inhibition, % at 10.9 µM; hit rate 61% among 1,700;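 active = inhibition above the average of all tested compounds plus 3 SD, cut at about 40% in these data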
GLD1 RNA confirm = GLD-1 TGE RNA interaction inhibition, confirmation. shares compounds with GLD-1 RNA inh. hit rate 10% among 550. inhibition, % at 5.96 µM. GLD-1/FL-TGE RNA fluorescence polarization, biochemical;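 active = average inhibition across triplicates above the hit cutoff set in the primary screen, cut at about 32% in these data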
Of the large screens only hits and unclear results are named; the others gave an inactive call (follow-up assays come after a bar, where shown).

Cc1c(NC(=O)C(C)OC(=O)c2cc(-c3cccc4ccccc34)nc3ccccc23)c(=O)n(-c2ccccc2)n1C (centres undefined)	GLD-1 RNA inh 37.9, MCL1-BIM inh 86.4, Bcl-xL primary 75.3 | Bcl-xL conf inactive | MCL1 inh confirm inactive | GLD1 RNA confirm inactive
Cc1ccc(C)c(N2CCN(S(=O)(=O)c3cc4c(cc3C)NC(=O)CO4)CC2)c1	none (no result: EBV gp42 inh)
O=C1NC(=S)N/C1=C/c1cc2c(cc1[N+](=O)[O-])OCO2	GLD-1 RNA inh 41.6, MCL1-BIM inh 67.1, Bcl-xL primary 52.6 (no result: EBV gp42 inh) | Bcl-xL conf inactive | MCL1 inh confirm inactive | GLD1 RNA confirm inactive
CSc1nnc(N2C(=O)C(O)=C(C(=O)c3ccc(C)o3)C2c2ccc(C)cc2)s1 (centres undefined)	none (no result: EBV gp42 inh, MEX-5 binding)
Cc1ccc(NC(=O)CN2C(=O)N/C(=C/c3cc(C)n(-c4ccc(C(=O)O)cc4)c3C)C2=O)cc1	none (no result: GLD-1 RNA inh, MCL1-BIM inh, Bcl-xL primary, MEX-5 binding)
O=[N+]([O-])c1nn(-c2ccc3c(c2)OCCO3)n(O)c1=NCc1ccc(F)cc1Cl	GLD-1 RNA inh 31.6, MCL1-BIM inh 67.4, Bcl-xL primary 78.8 | Bcl-xL conf inactive | MCL1 inh confirm inactive | GLD1 RNA confirm inactive
N#CC1=C(N)C(C#N)(C#N)[C@H](c2c(F)cccc2F)[C@H]2CC3(CC=C12)OCCO3	GLD-1 RNA inh 54.9, MCL1-BIM inh 61.8, Bcl-xL primary 58.0 | Bcl-xL conf 35.3 | MCL1 inh confirm inactive | GLD1 RNA confirm inactive
O=C(O)c1ccc2c(c1)[C@@H]1C=CC[C@@H]1[C@H](c1ccccn1)N2	GLD-1 RNA inh 33.6, MCL1-BIM inh 86.3, Bcl-xL primary 56.5, MEX-5 binding -100.1 (no result: EBV gp42 inh) | Bcl-xL conf 50.4 | MCL1 inh confirm 85.2 | GLD1 RNA confirm inactive
Nc1cccc(C(=O)OCC(=O)Nc2cccc3c2C(=O)c2ccccc2C3=O)c1	GLD-1 RNA inh 47.0, MCL1-BIM inh 118.5, Bcl-xL primary 97.7, EBV gp42 inh 92.5 | Bcl-xL conf 107.1 | MCL1 inh confirm 146.2 | GLD1 RNA confirm 67.2
CC(C(=O)Nc1ccc(C(=O)O)c(O)c1)N1C(=O)/C(=C\c2ccco2)SC1=S (centres undefined)	GLD-1 RNA inh 32.3, MCL1-BIM inh 90.9, Bcl-xL primary 47.5, MEX-5 binding -25.7 (no result: EBV gp42 inh) | Bcl-xL conf 46.2 | MCL1 inh confirm 80.5 | GLD1 RNA confirm inactive
O=C(NC1CC1)c1cccc(S(=O)(=O)N2CCOCC2)c1	none (no result: EBV gp42 inh, MEX-5 binding)
O=[N+]([O-])c1cccc(-c2cn3ccccc3n2)c1	none
O=C(Cn1cc2c(n1)CCCC2)NCc1cccs1	none
CC(=O)Nc1nc(-c2cccs2)cs1	none
C(=Nc1cccc2c(N=Cc3ccco3)cccc12)c1ccco1	GLD-1 RNA inh 43.2, MCL1-BIM inh 75.6, Bcl-xL primary 82.4 | Bcl-xL conf inactive | MCL1 inh confirm inactive | GLD1 RNA confirm inactive
COc1cccc(C2C=C(c3ccc(OC)cc3OC)Nc3nnnn32)c1 (centres undefined)	GLD-1 RNA inh 38.6, MCL1-BIM inh 50.9, Bcl-xL primary 53.6 | Bcl-xL conf inactive | MCL1 inh confirm inactive | GLD1 RNA confirm inactive
O=C(CCc1ccc(S(=O)(=O)N2CCOCC2)cc1)N/N=C/c1ccc(F)cc1F	none
Nc1nc(=S)c2ncn([C@@H]3O[C@H](CO)[C@@H](O)[C@H]3O)c2[nH]1	none (no result: EBV gp42 inh, MEX-5 binding)
O=C(NCC(F)(F)F)c1ccc2sc([C@@H]3O[C@H](CO)[C@H](O)[C@H](O)[C@H]3O)nc2c1	none (no result: GLD-1 RNA inh, MCL1-BIM inh, Bcl-xL primary, EBV gp42 inh, MEX-5 binding)
O=C1c2ccccc2C(O)N1Cc1cccs1 (centres undefined)	none
CC(C)Sc1nc(N2CCOCC2)c2c(c1C#N)CC(C)(C)N(C)C2	GLD-1 RNA inh 39.1, MCL1-BIM inh 50.3, Bcl-xL primary 49.8 | Bcl-xL conf inactive | MCL1 inh confirm inactive | GLD1 RNA confirm inactive
CC(NC(=O)COC(=O)CC(c1ccccc1)c1ccccc1)c1ccccc1 (centres undefined)	none
CC(C)CCNc1c(-c2cccs2)nc2ccccn12	GLD-1 RNA inh 45.5, MCL1-BIM inh 67.7, Bcl-xL primary 75.3 | Bcl-xL conf 46.0 | MCL1 inh confirm 69.0 | GLD1 RNA confirm inactive
COc1ccc(-n2c(=O)/c(=C\c3cccs3)s/c2=C(/C#N)C(=O)NCCN2CCOCC2)cc1	none
CCN1C(=O)[C@H]2[C@@H](c3ccc(OC)cc3)N3C(=O)CN(CCOC)C(=O)[C@@]3(C)[C@H]2C1=O	none (no result: EBV gp42 inh)
O=[N+]([O-])c1nn(-c2ccc3c(c2)OCCO3)n(O)c1=NCc1ccc(F)cc1	none
O=C(NCCC1=CCCCC1)C(=O)NCc1ccncc1	GLD-1 RNA inh 46.7, MCL1-BIM inh 68.3, Bcl-xL primary 73.0 | Bcl-xL conf inactive | MCL1 inh confirm inactive | GLD1 RNA confirm inactive
CCCCSc1ccc(NC(=O)c2cccnc2)cc1	GLD-1 RNA inh 41.5, MCL1-BIM inh 77.4, Bcl-xL primary 75.8 | Bcl-xL conf inactive | MCL1 inh confirm inactive | GLD1 RNA confirm inactive
COc1cccc(C(=O)N2CCN(C(=O)c3cccc(F)c3)CC2)c1	GLD-1 RNA inh 53.1, MCL1-BIM inh 85.1, Bcl-xL primary 75.9 | Bcl-xL conf inactive | MCL1 inh confirm inactive | GLD1 RNA confirm inactive
O=C(O)c1ccc2c(c1)C(=O)/C(=C/c1ccccc1)C2=O	GLD-1 RNA inh 46.4, MCL1-BIM inh 91.8, Bcl-xL primary 76.7 | Bcl-xL conf 45.4 | MCL1 inh confirm 65.9 | GLD1 RNA confirm inactive
CCOC(=O)C1C(c2ccc3c(c2)OCO3)NC(=O)NC1(O)C(F)(F)F (centres undefined)	GLD-1 RNA inh 32.8, MCL1-BIM inh 54.5, Bcl-xL primary 59.8 | Bcl-xL conf inactive | MCL1 inh confirm inactive | GLD1 RNA confirm inactive
O=C(NC(Cc1ccccc1)C(=O)O)/C(=C/c1ccccc1)NC(=O)c1ccco1 (centres undefined)	none (no result: EBV gp42 inh)
COc1ccc(N/C=C\C(=O)c2ccc3c(c2)OCO3)cc1	none
CC(NS(=O)(=O)c1cn(C)c(=O)n(C)c1=O)c1ccccc1 (centres undefined)	none (no result: EBV gp42 inh)
Cc1ccc(CNc2ncc(-c3ccc4c(c3)OCO4)n2C)cc1	none
O=c1c2ccccc2nc2n1CC/C2=C/N1CCN(c2cccc(C(F)(F)F)c2)CC1	GLD-1 RNA inh 42.1, MCL1-BIM inh 55.6, Bcl-xL primary 50.2 | Bcl-xL conf inactive | MCL1 inh confirm inactive | GLD1 RNA confirm inactive
CCOC(=O)Cn1c(=O)c(-c2cc(Br)ccc2N)nc2ccccc21	GLD-1 RNA inh 36.6, MCL1-BIM inh 82.2, Bcl-xL primary 69.8, EBV gp42 inh 60.1, MEX-5 binding -38.2 | Bcl-xL conf 108.3 | MCL1 inh confirm 131.7 | GLD1 RNA confirm 49.8

Assay outcomes from PubChem BioAssay.
